The entries come from a sample that favours hits as a whole.
S1P2 agonist – S1P2 receptor agonists, primary screen, cell-based. Sphingosine 1-phosphate receptor 2 (Homo sapiens), O95136. S1P2-expressing cell line, agonist reporter read-out. activation, % at 4.5 µM. 97,000 tested, 0.46% active. AID 729, 2007; in the data active = activation above about 16%
PostGolgi ctrl – growth inhibition of yeast control strain, primary screen, counter-screen for post-Golgi transport modulator project; efflux-deficient yeast background strain, growth absorbance A615, 16 h; 98,000 tested, 5% active; AID 738, 2007; inhibition, % at 10 µM
GALR2 blocker – GALR2 antagonists in receptor-expressing cells, primary screen; Galanin receptor type 2 (Homo sapiens), O43603; antagonist mode; inhibition, % at 4 µM; 140,000 tested, 0.39% active; AID 828, 2007; in the data active = inhibition above about 27%;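 note: cells stimulated with galanin 1-16 at roughly its EC80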
Target sequence (O43603 whole entry, looked up): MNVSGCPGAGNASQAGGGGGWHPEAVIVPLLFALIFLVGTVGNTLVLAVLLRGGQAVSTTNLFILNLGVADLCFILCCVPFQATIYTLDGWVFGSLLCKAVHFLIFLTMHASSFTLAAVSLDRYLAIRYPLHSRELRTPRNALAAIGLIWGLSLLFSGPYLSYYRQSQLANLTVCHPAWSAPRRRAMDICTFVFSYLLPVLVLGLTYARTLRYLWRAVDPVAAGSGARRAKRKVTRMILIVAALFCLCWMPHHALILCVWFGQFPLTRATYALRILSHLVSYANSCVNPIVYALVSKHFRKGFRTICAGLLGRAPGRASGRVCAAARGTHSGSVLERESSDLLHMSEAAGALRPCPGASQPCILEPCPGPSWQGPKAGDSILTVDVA
S1P2 antag – human S1P2 receptor antagonists, primary screen, cell-based. Sphingosine 1-phosphate receptor 2 (Homo sapiens), O95136. cell-based S1P2 antagonist assay, inhibition at 5 uM. inhibition, % at 5 µM. 97,000 tested, 0.21% active. AID 736, 2007; in the data active = inhibition above about 45%;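 note: CRE beta-lactamase reporter cells expressing human S1P2 stimulated with S1P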
GALR2 agonist – GALR2 receptor agonists, primary screen, cell-based; Galanin receptor type 2 (Homo sapiens), O43603; GALR2-expressing cells, agonist activation read-out; activation, % (no concentration beside the values); 140,000 tested, 0.48% active; AID 803, 2007; in the data active = activation above about 5%, passing the limit was not always enough
PostGolgi yeast – phenotypic screen on post-Golgi transport, primary screen. post-Golgi transport phenotypic cell assay. inhibition, % at 10 µM. 98,000 tested, 0.9% active. AID 739, 2007;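 note: yeast cells grown in 1536-well plates; yeast grown about 18 h at 30C before absorbance read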
Hits are given with their value; 0 = inactive; - = not tested or not shown. Cut-off read from the data, not from the text of the source, unless noted: active = inhibition above about 30%; inactive = the rest.

SMILES | S1P2 agonist | PostGolgi ctrl | GALR2 blocker | S1P2 antag | GALR2 agonist | PostGolgi yeast
Clc1ccccc1CSc1nncn1NC/C=C/c1ccccc1 | - | - | 0 | - | 0 | -
O=C(/C=C/c1cn(CC(O)CN2CCCCCC2)c2ccccc12)c1cccs1 (configuration not stated) | - | - | 0 | - | 0 | -
CN1/C(=C/C2CC(=O)NC2=O)C(C)(C)c2ccccc21 (configuration not stated) | 0 | 0 | 0 | 0 | 0 | 45
c1ccc(COc2ccc(OCCN3CCCCC3)cc2)cc1 | - | - | 0 | - | 0 | -
COc1ccc(Nc2nc(C(F)(F)F)nc(C)c2C#N)cc1 | - | - | 0 | - | 0 | -
Cc1ccc(C)n1-n1c(C)nc2sc3c(c2c1=O)CCCCC3 | 0 | 50 | 0 | 0 | 0 | 0
CCc1ccc2nc(SCC(=O)N3CCCCC3)c(C#N)cc2c1 | 0 | - | 0 | 0 | 0 | -
Cc1ccc(/C=C/C2=NN(Cc3ccccc3)C(=O)CC2)cc1 | 0 | 0 | 0 | 0 | 0 | 0
CC(C)CCNC(=O)CO/N=C/c1ccccc1OC(F)F | - | - | 0 | - | 0 | -
O=C(Nc1ccc(/C=C/c2nc3ccccc3o2)cc1)c1ccc(F)cc1 | 0 | 0 | 0 | 0 | 0 | 0
CCN(CC)c1ccc2cc(C(C)=O)c(=O)oc2c1 | 0 | 0 | 0 | 0 | 0 | 0
C/C(CCC12CC3CC(CC(C3)C1)C2)=N\NC(N)=S | 0 | 45 | 0 | 0 | 0 | 86
Nc1nc(Cl)cc(N2CCC(c3cc(-c4ccc(Cl)cc4)n[nH]3)CC2)n1 | 0 | 102 | 0 | 82 | 0 | 0
Cc1ccc(-c2nc3ccccc3c(=O)n2Cc2ccccc2)cc1 | - | - | 0 | - | 0 | -
CN1CCN(CC(=O)Nc2ccc(Oc3ccccc3)cc2)CC1 | 0 | 0 | 0 | 0 | 0 | 0
COc1cc(/C=N/NC(N)=S)cc(Br)c1OCc1ccccc1F | - | - | 0 | - | 0 | -
O=C(Nc1ccc2c(c1)OCO2)NC1(C(F)(F)F)Oc2ccccc2O1 | 0 | 0 | 0 | 0 | 0 | 0
CCOC(=O)c1c(C)sc2c1N(C(=O)CN1CCOCC1)c1cc(Cl)ccc1S2 | 0 | 54 | 0 | 0 | 0 | 0
O=Cc1cc2ccccc2nc1SCc1ccc(Cl)cc1 | 0 | 0 | 0 | 0 | 0 | 67.6
COc1ccc(-n2ccc(-c3nn(-c4cccc(C(F)(F)F)c4)ccc3=O)n2)cc1 | 18 | 31 | 0 | 0 | 0 | 0
Cc1ccc2nc3sc(C(=O)N4CCCc5ccccc54)c(N)c3cc2c1 | 0 | 50 | 0 | 0 | 0 | 0
Cc1ccc(OCC(=O)NNC(=O)C(=O)N2CCCC2)c(C)c1 | - | - | 0 | - | 0 | -
O=c1c2ccccc2nc(-c2ccccc2)n1Cc1ccco1 | 32.7 | 0 | 0 | 0 | 0 | 0
COc1cc(CNC2CCCC2)cc(OC)c1OC | 0 | 0 | 0 | 0 | 0 | 0
CCn1c2ccccc2c2cc(Nc3cc(C)nc4ncnn34)ccc21 | - | 0 | 34.2 | - | 0 | 0
SMILES | S1P2 agonist | PostGolgi ctrl | GALR2 blocker | S1P2 antag | GALR2 agonist | PostGolgi yeast
COC(=O)c1cccc(NC(=O)c2nn(C)c(=O)c3ccccc23)c1 | - | 0 | 0 | - | 0 | 0
CCONC(=O)Nc1ccccc1 | - | - | 0 | - | 0 | -
O=C(NCCN1CCCC1)C1(S(=O)(=O)c2ccc(Cl)cc2)CC1 | 0 | 37.9 | 0 | 0 | 0 | 0
COc1ccc(-c2nn3c(-c4ccco4)nnc3s2)cc1OC | 0 | 30.7 | 0 | 0 | 0 | 0
CCn1c(CSc2nc3ccccc3s2)n[nH]c1=S | 0 | 0 | 0 | 0 | 0 | 0
C=CCn1c(CCCNC(=O)C(C)(C)C)nc2ccccc21 | - | 30 | 0 | - | 0 | 0
O=C(N1CCN(c2cccc(Cl)c2)CC1)C1(S(=O)(=O)c2ccc(Cl)cc2)CC1 | 0 | 90 | 0 | 0 | 0 | 80
O=C1CCSc2ccc(Cl)cc2N1Cc1cccc(Cl)c1 | 0 | 41.0 | 0 | 0 | 0 | 0
Cc1ccc(Cn2cccc(-c3nc4ccccc4s3)c2=O)cc1 | 77 | 0 | 0 | 0 | 65 | 0
Cc1cc(C)c(-n2nnnc2SC(C)C)c(C)c1 | - | - | 0 | - | 0 | -
Cn1c(=O)n(CCCOc2ccc(Br)cc2)c2ccccc21 | 0 | 38.5 | 0 | 0 | 0 | 0
COC(=O)C1=C(C)Nc2c(c(=O)n(C)c(=O)n2C)C1c1ccncc1 (configuration not stated) | - | - | 0 | - | 0 | -

Screens deposited in PubChem by several laboratories.
